Here are results for seven compounds from PubChem BioAssay (EPA / NIEHS).

The nature of experiment [1]: ATG_E_Box_CIS: Attagene CIS-FACTORIAL HepG2 Assay for human Enhancer Box (E-box) (AID 2282936). The following applies: HepG2 E-box cis-reporter transcription, actives raise or lower the signal. The procedure, abridged:
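Fluorescent reporter fragments separated by capillary electrophoresis gave the signal; mRNA came from HepG2 cells transfected with cis-element reporters and treated 24 h. Curves fitted bidirectionally relative to DMSO controls.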

Experiment [2] can be described thus: ATG_M_61_CIS: Attagene CIS-FACTORIAL HepG2 Assay for M61 Transcription Factor (Internal Marker) (AID 2282937). The following applies: HepG2 Attagene CIS-FACTORIAL M61 internal marker reporter; actives raise or lower the signal. The procedure, abridged: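 Readout: fluorescent reporter mRNA fragments resolved by capillary electrophoresis after RT-PCR. Transiently transfected human HepG2 cells carried MRTU constructs reporting endogenous TF activity; 24 h chemical exposure; gain or loss of signal fitted relative to DMSO.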

Experiment [3] is described as follows: ATG_EGR_CIS: Attagene CIS-FACTORIAL HepG2 Assay for human Early Growth Response 1 (EGR1) (AID 2282938). The following applies: HepG2 Attagene CIS-FACTORIAL EGR reporter mRNA; actives raise or lower the signal. The procedure, abridged:
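Read-out: fluorescent reporter-mRNA fragments resolved by capillary electrophoresis after RT-PCR, 24 h post-dose in transiently transfected HepG2. Endogenous transcription-factor activity reported via cis-element-regulated reporter units; gain or loss fitted relative to DMSO.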

Experiment [4] can be described thus: ATG_M_19_CIS: Attagene CIS-FACTORIAL HepG2 Assay for M19 Transcription Factor (Internal Marker) (AID 2282939). The following applies: HepG2 Attagene CIS-FACTORIAL M19 internal marker reporter; actives raise or lower the signal. The procedure, abridged:
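In this multiplexed cell assay, transiently transfected HepG2 reporter units report endogenous transcription-factor activity; after 24 hours of treatment, labelled reporter cDNA fragments are quantified by capillary electrophoresis and fitted bidirectionally against DMSO.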

Experiment [5] in a line: ATG_Ets_CIS: Attagene CIS-FACTORIAL HepG2 Assay for human Erythroblast Transformation Specific (ETS) (AID 2282941). The following applies: HepG2 ETS cis-reporter transcription, actives raise or lower the signal. The procedure, abridged:
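Bidirectional fit versus DMSO of reporter mRNA signal, detected by RT-PCR and capillary electrophoresis in HepG2 cells transiently transfected with cis-element reporters and dosed 24 h.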

The target of experiment [6] is Hepatocyte nuclear factor 3-beta (Homo sapiens) (UniProt Q9Y261). In words: ATG_FoxA2_CIS: Attagene CIS-FACTORIAL HepG2 Assay for human Forkhead box A2 (FOXA2) (AID 2282942). The following applies: HepG2 cis-reporter transcription factor activity, 24 h; actives raise or lower the signal. The procedure, abridged: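 Readout: fluorescent reporter transcripts resolved by capillary electrophoresis after RT-PCR. Transiently transfected HepG2, 24 h compound exposure, endogenous TF activity at cis promoter elements. Gain or loss of signal fitted relative to DMSO.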
Sequence of Hepatocyte nuclear factor 3-beta (Homo sapiens) (Q9Y261 whole entry, looked up): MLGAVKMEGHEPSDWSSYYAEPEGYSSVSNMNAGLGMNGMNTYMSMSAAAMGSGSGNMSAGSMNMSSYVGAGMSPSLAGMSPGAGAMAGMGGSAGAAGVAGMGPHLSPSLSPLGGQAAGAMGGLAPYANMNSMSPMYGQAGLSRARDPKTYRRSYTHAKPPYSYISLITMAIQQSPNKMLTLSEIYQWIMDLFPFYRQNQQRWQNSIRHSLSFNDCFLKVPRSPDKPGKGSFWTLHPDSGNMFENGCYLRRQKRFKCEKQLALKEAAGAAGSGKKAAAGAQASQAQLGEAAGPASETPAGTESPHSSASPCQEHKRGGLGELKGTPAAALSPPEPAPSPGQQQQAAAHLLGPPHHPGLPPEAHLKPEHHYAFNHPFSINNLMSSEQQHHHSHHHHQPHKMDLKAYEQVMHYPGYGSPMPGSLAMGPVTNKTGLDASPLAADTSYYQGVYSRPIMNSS

A short description of experiment [7]: ATG_FoxO_CIS: Attagene CIS-FACTORIAL HepG2 Assay for human Forkhead box O (FoxO) (AID 2282943). The following applies: HepG2 Attagene cis-reporter, FoxO element, mRNA; actives raise or lower the signal. The procedure, abridged:
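HepG2, transient MRTU transfection (cis element, endogenous TFs). Dose 24 h. TriZol RNA → oligo(dT) RT → PCR → 6-FAM primer extension → HpaI cut → CE. Gain/loss vs DMSO.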

Experiment [8] can be described thus: ATG_GATA_CIS: Attagene CIS-FACTORIAL HepG2 Assay for human GATA Binding Protein (AID 2282944). The following applies: HepG2 GATA cis-element reporter, Attagene multiplex mRNA; actives raise or lower the signal. The procedure, abridged: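 Measures endogenous transcription factor-driven reporter mRNA in HepG2 cells transiently carrying cis-regulated constructs. 24 h dosing; RNA via oligo(dT) reverse transcription, PCR, HpaI digestion, capillary electrophoresis; fitted relative to DMSO.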

Experiment [9] can be described thus: ATG_GLI_CIS: Attagene CIS-FACTORIAL HepG2 Assay for human Zinc Finger Protein GLI1 (AID 2282945). The following applies: HepG2, Attagene cis-factorial reporter mRNA, GLI element; actives raise or lower the signal. The procedure, abridged: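 Bidirectional curve fits relative to DMSO, using reporter mRNA levels from RT-PCR plus capillary electrophoresis. Cells were HepG2 transiently carrying cis-regulated reporter constructs, harvested 24 h after dosing.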

Experiment [10] is described as follows: ATG_ISRE_CIS: Attagene CIS-FACTORIAL HepG2 Assay for human Interferon Regulatory Factor 1 (IRF1) binding to an Interferon-Stimulated Response Element (ISRE) (AID 2282948). The following applies: HepG2 ISRE cis-reporter (Attagene), mRNA transcription readout; actives raise or lower the signal. The procedure, abridged: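 Uses HepG2 liver cells transfected with cis-regulated reporters and measures mRNA 24 h post-dosing through RT-PCR, primer-extension labelling and capillary electrophoresis, with DMSO as negative control.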

Experiment [11] is described as follows: ATG_M_32_CIS: Attagene CIS-FACTORIAL HepG2 Assay for M32 Transcription Factor (Internal Marker) (AID 2282949).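 Further: background control marker of the multiplexed CIS panel rather than a real target.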 The following applies: HepG2 Attagene cis-factorial M32 reporter, mRNA; actives raise or lower the signal. The procedure, abridged:
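Using DMSO as baseline, bidirectional curve fits were applied to reporter mRNA signals. These came from transiently transfected HepG2 cells exposed for 24 h, with RNA analysed by RT-PCR, FAM primer extension, HpaI digestion and CE.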

A short description of experiment [12]: ATG_M_06_CIS: Attagene CIS-FACTORIAL HepG2 Assay for M06 Transcription Factor (Internal Marker) (AID 2282950). The following applies: HepG2 Attagene CIS-FACTORIAL M06 internal marker reporter; actives raise or lower the signal. The procedure, abridged:
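One of many multiplexed endpoints: HepG2 reporter mRNA after 24 h dosing, detected by RT-PCR and capillary electrophoresis fluorescence; gain or loss of signal analysed against DMSO.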

Experiment [13] has as its target Hepatocyte nuclear factor 6 (Homo sapiens) (UniProt Q9UBC0). In words: ATG_HNF6_CIS: Attagene CIS-FACTORIAL HepG2 Assay for human Hepatocyte Nuclear Factor 6 (HNF6) (AID 2282952). The following applies: HepG2 Attagene cis-factorial HNF6 reporter transcription; actives raise or lower the signal. The procedure, abridged: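 Endogenous transcription factor activity in human HepG2 liver cells was captured through cis-regulated reporter constructs. After 24 h treatment, reporter mRNA was measured by RT-PCR with capillary electrophoresis, and activity was fitted in both directions relative to DMSO.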

Experiment [14] addresses Heat shock factor protein 1 (Homo sapiens) (UniProt Q00613). In words: ATG_HSE_CIS: Attagene CIS-FACTORIAL HepG2 Assay for human Heat Shock Transcription Factor 1 (HSE) (AID 2282953). The following applies: HepG2 HSE cis-reporter, Attagene RNA transcription; actives raise or lower the signal. The procedure, abridged: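 Using HepG2 with transfected cis-driven reporter constructs, compound effects on endogenous factor activity are scored as reporter mRNA change at 24 h. Detection: RT-PCR, HpaI digestion, capillary electrophoresis; bidirectional fitting to DMSO.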

A short description of experiment [15]: ATG_MRE_CIS: Attagene CIS-FACTORIAL HepG2 Assay for human Metal Responsive Element (MRE) (AID 2282954). The following applies: HepG2 MRE cis-reporter transcription, Attagene multiplex; actives raise or lower the signal. The procedure, abridged:
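Multiplexed cis-reporter assay in human HepG2 liver cells, 24 h incubation with test chemical. Reporter transcripts measured by RT-PCR and capillary electrophoresis; values from bidirectional curve fitting versus DMSO.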

Experiment [16] is described as follows: ATG_PBREM_CIS: Attagene CIS-FACTORIAL HepG2 Assay for human Phenobarbital-responsive Enhancer Module (PBREM) (AID 2282955). The following applies: HepG2 PBREM cis-reporter, Attagene multiplexed transcription; actives raise or lower the signal. The procedure, abridged:
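Reporter mRNA read by RT-PCR, 6-FAM primer extension, HpaI digestion and capillary electrophoresis. Transfected HepG2 cells, 24 h compound exposure. Gain or loss of signal fitted bidirectionally relative to DMSO baseline.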

Experiment [17] concerns the target Bile acid receptor (Homo sapiens) (UniProt Q96RI1). In words: ATG_IR1_CIS: Attagene CIS-FACTORIAL HepG2 Assay for human Nuclear Receptor Subfamily 1 Group H Member 4 (NR1H4), IR1 submotif (AID 2282946). The following applies: IR1 reporter transcription, actives raise or lower the signal. The procedure, abridged:
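HepG2 cells transiently transfected with multiplexed cis-element reporter units read endogenous transcription factor activity. After 24 h compound exposure, reporter mRNA was quantified by RT-PCR, fluorescent labelling, HpaI digestion and capillary electrophoresis; bidirectional fitting versus DMSO baseline.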

A short description of experiment [18]: ATG_GRE_CIS: Attagene CIS-FACTORIAL HepG2 Assay for human Glucocorticoid Response Elements (GRE) (AID 2282947). The following applies: HepG2 GRE cis-reporter, Attagene multiplex mRNA; actives raise or lower the signal. The procedure, abridged:
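Multiplexed cis-reporter mRNA induction, HepG2, 24 h post-dose. RT-PCR, FAM-labelled, HpaI-digested amplicons by CE. Bidirectional fit vs DMSO.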

The target in experiment [19] is Hypoxia-inducible factor 1-alpha (Homo sapiens) (UniProt Q16665). In words: ATG_HIF1a_CIS: Attagene CIS-FACTORIAL HepG2 Assay for human Hypoxia Inducible Factor 1 (HIF1A) (AID 2282951). The following applies: HepG2 Attagene cis-factorial HIF1a reporter transcription; actives raise or lower the signal. The procedure, abridged: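 RT-PCR/capillary electrophoresis fluorescence readout of reporter transcripts from endogenous-TF-driven cis elements in transfected HepG2 cells, 24 h exposure; activity fitted in both directions against DMSO controls.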
Sequence of Hypoxia-inducible factor 1-alpha (Homo sapiens) (Q16665 whole entry, looked up): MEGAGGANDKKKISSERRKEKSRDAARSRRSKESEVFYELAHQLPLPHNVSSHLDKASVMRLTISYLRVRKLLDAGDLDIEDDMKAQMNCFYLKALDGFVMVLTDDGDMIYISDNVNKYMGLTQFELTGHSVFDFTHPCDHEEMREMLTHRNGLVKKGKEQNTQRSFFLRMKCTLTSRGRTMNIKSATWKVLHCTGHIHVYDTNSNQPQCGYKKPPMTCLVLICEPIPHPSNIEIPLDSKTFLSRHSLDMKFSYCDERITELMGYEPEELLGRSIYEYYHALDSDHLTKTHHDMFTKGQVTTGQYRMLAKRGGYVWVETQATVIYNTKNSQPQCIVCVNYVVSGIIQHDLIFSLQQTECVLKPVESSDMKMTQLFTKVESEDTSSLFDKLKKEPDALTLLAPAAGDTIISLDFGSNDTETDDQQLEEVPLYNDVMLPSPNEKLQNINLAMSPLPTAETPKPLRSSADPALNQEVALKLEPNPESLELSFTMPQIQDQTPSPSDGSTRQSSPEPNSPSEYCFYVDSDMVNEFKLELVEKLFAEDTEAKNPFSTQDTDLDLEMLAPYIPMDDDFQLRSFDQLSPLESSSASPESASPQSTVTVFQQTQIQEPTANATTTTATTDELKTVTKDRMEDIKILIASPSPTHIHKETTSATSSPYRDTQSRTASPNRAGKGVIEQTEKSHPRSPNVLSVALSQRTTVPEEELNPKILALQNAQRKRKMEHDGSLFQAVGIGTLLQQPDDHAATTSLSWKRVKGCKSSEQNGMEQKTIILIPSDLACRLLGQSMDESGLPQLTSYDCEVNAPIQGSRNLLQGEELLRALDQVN

Active and inactive are the calls of the source. How the source made its calls: active means hit-call score of the fitted dose curve at least 0.9, where 1 is the maximum; inactive means score below 0.9.

Sequence of Hepatocyte nuclear factor 6 (Homo sapiens) (Q9UBC0 whole entry, looked up): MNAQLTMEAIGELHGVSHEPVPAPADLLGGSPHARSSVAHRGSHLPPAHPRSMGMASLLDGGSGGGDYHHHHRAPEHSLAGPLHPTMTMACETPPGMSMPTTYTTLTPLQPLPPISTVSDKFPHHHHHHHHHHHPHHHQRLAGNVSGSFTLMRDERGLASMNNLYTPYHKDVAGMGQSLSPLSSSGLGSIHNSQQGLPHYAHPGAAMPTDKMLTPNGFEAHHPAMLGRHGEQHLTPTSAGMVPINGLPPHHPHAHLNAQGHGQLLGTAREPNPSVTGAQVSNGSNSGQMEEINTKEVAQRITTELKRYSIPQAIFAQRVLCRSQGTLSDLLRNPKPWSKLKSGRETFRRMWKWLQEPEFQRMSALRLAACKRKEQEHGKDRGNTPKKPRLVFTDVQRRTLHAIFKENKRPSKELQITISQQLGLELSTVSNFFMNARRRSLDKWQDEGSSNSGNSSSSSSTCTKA
Sequence of Heat shock factor protein 1 (Homo sapiens) (Q00613 whole entry, looked up): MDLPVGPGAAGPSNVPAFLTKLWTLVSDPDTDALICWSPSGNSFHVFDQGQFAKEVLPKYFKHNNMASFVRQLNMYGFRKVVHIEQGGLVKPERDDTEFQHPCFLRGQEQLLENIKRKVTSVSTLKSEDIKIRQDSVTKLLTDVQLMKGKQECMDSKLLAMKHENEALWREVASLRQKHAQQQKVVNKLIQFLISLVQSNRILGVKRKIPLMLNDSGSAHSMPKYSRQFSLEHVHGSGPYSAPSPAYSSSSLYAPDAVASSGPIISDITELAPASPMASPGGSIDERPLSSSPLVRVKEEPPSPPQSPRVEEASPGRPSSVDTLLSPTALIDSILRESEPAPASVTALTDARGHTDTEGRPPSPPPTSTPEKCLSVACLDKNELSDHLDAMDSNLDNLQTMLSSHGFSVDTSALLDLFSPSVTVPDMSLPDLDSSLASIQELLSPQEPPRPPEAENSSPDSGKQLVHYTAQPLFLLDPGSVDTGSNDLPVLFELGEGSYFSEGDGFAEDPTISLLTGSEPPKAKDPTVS
Sequence of Bile acid receptor (Homo sapiens) (Q96RI1 whole entry, looked up): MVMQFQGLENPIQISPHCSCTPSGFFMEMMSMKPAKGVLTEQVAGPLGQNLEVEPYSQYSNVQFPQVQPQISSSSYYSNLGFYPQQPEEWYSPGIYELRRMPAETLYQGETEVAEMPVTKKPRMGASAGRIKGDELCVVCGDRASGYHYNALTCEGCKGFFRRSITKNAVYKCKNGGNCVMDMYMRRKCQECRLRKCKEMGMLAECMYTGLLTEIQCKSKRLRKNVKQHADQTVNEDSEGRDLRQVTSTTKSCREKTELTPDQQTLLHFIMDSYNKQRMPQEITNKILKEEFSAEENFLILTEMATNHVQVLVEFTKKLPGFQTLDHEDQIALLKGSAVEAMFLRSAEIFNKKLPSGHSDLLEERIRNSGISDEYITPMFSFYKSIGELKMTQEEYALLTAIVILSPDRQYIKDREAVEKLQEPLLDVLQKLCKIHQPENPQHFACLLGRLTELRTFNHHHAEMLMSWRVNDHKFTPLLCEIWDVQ

Broadly, the AC50 is the concentration giving half of the maximal activity seen. Regarding `O=C1OC(c2ccc(O)cc2)(c2ccc(O)cc2)c2ccccc21`, the AC50 was 176 µM (active) in experiment [1]; 20.8 µM (active) in [3]; 177 µM (active) in [6]; 159 µM (active) in experiment [9]; 70.1 µM (active) in [10]; 133 µM (active) in experiment [13]. In addition, the AC50 was 146 µM (active) in experiment [14], 45.1 µM (active) in experiment [15] and 4.42 µM (active) in experiment [16]. Further, the call in experiment [2], in experiment [4], in experiment [5], in [7], in experiment [8] and in [11] was inactive. In addition, in [12], the compound was called inactive.
Consider `S=c1[nH]c2ccccc2s1`, for which the result in experiment [1], in [2], in [3], in experiment [4], in [5] and in experiment [6] was inactive. Moreover, the compound was classed as inactive in experiment [7], in experiment [8], in experiment [17], in [18], in [11] and in [12]. The compound was called inactive in experiment [19], in experiment [13], in experiment [14], in experiment [15] and in [16]. Moreover, the AC50 in [10] was 41.8 µM (active).
Consider `O=C1NC(=O)C(c2ccccc2)(c2ccccc2)N1`, for which the outcome in experiment [1], in [2], in experiment [3], in [4], in experiment [5] and in experiment [6] was inactive. In addition, the compound was called inactive in experiment [7], in experiment [8], in experiment [18], in experiment [10], in experiment [11] and in experiment [12]. The outcome in experiment [13], in [14], in [15] and in experiment [16] was inactive.
In the case of `CC(=O)O`, the result in experiment [1], in [2], in experiment [3], in experiment [4], in [5] and in [6] was inactive. In addition, the compound was classed as inactive in [7], in [8], in experiment [10], in experiment [11], in experiment [12] and in [19]. In addition, the outcome in [13] and in experiment [15] was inactive.
For the compound `CC(C)c1cccc(C(C)C)c1NC(=O)NS(=O)(=O)c1cc(C(C)(C)O)co1`, the result in experiment [1], in experiment [2], in [3], in experiment [4], in experiment [5] and in [6] was inactive. Further, the compound was classed as inactive in experiment [7], in experiment [8], in experiment [17], in [10], in [11] and in [12]. Also, the compound was classed as inactive in [19], in [13], in [14] and in experiment [15].
For the compound `CCCC[C@H]1CN(CC2CCOCC2)C(=O)OC12CCN(C1(C)CCN(C(=O)c3c(C)ncnc3C)CC1)CC2`, the outcome in experiment [1], in experiment [2], in experiment [3], in [4], in experiment [5] and in [6] was inactive. Also, the call in [7], in experiment [8], in experiment [10], in experiment [11], in experiment [12] and in experiment [19] was inactive. Further, the result in experiment [13], in experiment [15] and in experiment [16] was inactive.
With `CCCCC(CC)COP(=O)(OCC(CC)CCCC)OCC(CC)CCCC` (configuration not stated), the outcome in [1], in experiment [2], in [3], in experiment [4], in experiment [5] and in experiment [6] was inactive. Besides, the result in [7], in [8], in [17], in [10], in experiment [11] and in experiment [12] was inactive. Further, the call in experiment [19], in [13], in experiment [14], in [15] and in experiment [16] was inactive.
